Measured values: PubChem BioAssay AID1159580 (chemical genetic matrix, 2015)
Values joined by “and” are separate entries in the source; they are usually repeats but may differ in a detail not shown here. Equal entries are not always repeated. In all, about 5,500 compounds went through this assay and about 2,000 (36%) were called active. Roughly 18% stayed inconclusive and do not appear here. Rule as the data show it: active = normalized growth mostly below about 0.91 (no sharp cut-off); inconclusive = no clear call, values can overlap the other calls; inactive = mostly above about 0.92. The list shows a part of the results.

Test: chemical genetic growth profiling, strain panel (AID 1159580);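 also: tested at 20 µM; growth read once vehicle control cultures reached saturation at 30 °C; 1 = growth at the plate median or of vehicle wells; lower values mean less growth of the strain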
Conditions: S. cerevisiae deletion strains, growth OD

Measured: normalized growth

C=C(C)C1Cc2c(ccc3c(=O)c4c(oc23)COc2cc(OC)c(OC)cc2-4)O1 (stereo unspecified)
inactive: locus YAL021C, strain ccr4, hits give low values 1.01 | locus YAL026C, strain drs2, hits give low values 0.999 | locus YAL030W, strain snc1, hits give low values 0.987 | locus YBL061C, strain skt5, hits give low values 0.999 | locus YBR009C, strain hhf1, hits give low values 1 | locus YBR021W, strain FUR4, hits give low values 1.05 | locus YBR023C, strain chs3, hits give low values 0.998 | locus YBR171W, strain sec66, hits give low values 0.99 | locus YBR229C, strain ROT2, hits give low values 1 | locus YBR231C, strain swc5, hits give low values 1.01 | locus YBR279W, strain paf1, hits give low values 1 | locus YCL011C, strain gbp2, hits give low values 0.989 | locus YCL016C, strain dcc1, hits give low values 0.995 | locus YCL029C, strain bik1, hits give low values 1 | locus YCL061C, strain MRC1, hits give low values 0.996 | locus YCL069W, strain vba3, hits give low values 0.999 | locus YCR088W, strain abp1, hits give low values 0.996 | locus YDL005C, strain med2, hits give low values 0.997 | locus YDL035C, strain GPR1, hits give low values 1.04 | locus YDL040C, strain nat1, hits give low values 0.991 | locus YDL074C, strain BRE1, hits give low values 1.04 | locus YDL101C, strain DUN1, hits give low values 0.994 | locus YDL134C, strain PPH21, hits give low values 1.01 | locus YDL185W, strain tfp1, hits give low values 0.956 | locus YDL192W, strain arf1, hits give low values 1.03 | locus YDR001C, strain nth1, hits give low values 1 | locus YDR069C, strain doa4, hits give low values 1 | locus YDR101C, strain arx1, hits give low values 1.04 | locus YDR137W, strain rgp1, hits give low values 0.926 | locus YDR150W, strain NUM1, hits give low values 0.989 | locus YDR159W, strain sac3, hits give low values 1.01 | locus YDR162C, strain NBP2, hits give low values 1.04 | locus YDR195W, strain ref2 0.998 | locus YDR297W, strain sur2, hits give low values 0.995 | locus YDR318W, strain mcm21, hits give low values 1.01 | locus YDR334W, strain swr1, hits give low values 0.982 | locus YDR335W, strain msn5, hits give low values 1 | locus YDR388W, hits give low values 0.997 | locus YDR392W, strain spt3, hits give low values 0.982 | locus YDR502C, strain sam2, hits give low values 1.01 | locus YEL003W, strain gim4, hits give low values 0.991 | locus YEL037C, strain rad23, hits give low values 0.997 | locus YEL061C, strain CIN8 (second series), hits give low values 1 | locus YEL061C, strain CIN8, hits give low values 1 | locus YER015W, strain faa2, hits give low values 1 | locus YER016W, strain bim1, hits give low values 0.994 | locus YER110C, hits give low values 1 | locus YER111C, strain swi4, hits give low values 1.01 | locus YER155C, strain BEM2 (second series), hits give low values 1.01 | locus YER155C, strain BEM2, hits give low values 0.99 | locus YER167W, strain BCK2, hits give low values 0.988 | locus YFR010W, strain ubp6, hits give low values 0.988 | locus YGL078C, strain dbp3, hits give low values 0.987 | locus YGL086W, strain mad1, hits give low values 0.995 | locus YGL167C, strain pmr1, hits give low values 1.01 | locus YGL173C, strain kem1, hits give low values 0.996 | locus YGL227W, strain vid30, hits give low values 1.01 | locus YGL240W, strain doc1, hits give low values 1.01 | locus YGL248W, strain PDE1, hits give low values 0.999 | locus YGL253W, strain hxk2, hits give low values 1 | locus YGR135W, strain pre9, hits give low values 0.983 | locus YGR229C, strain SMI1, hits give low values 0.988 | locus YGR252W, strain gcn5, hits give low values 1.06 | locus YHR013C, strain ard1, hits give low values 1.01 | locus YHR027C, strain rpn1, hits give low values 0.99 | locus YHR030C, strain SLT2, hits give low values 0.973 and 1.01 | locus YHR079C, strain IRE1 (second series), hits give low values 1 | locus YHR079C, strain IRE1, hits give low values 1.06 | locus YHR094C, strain hxt1, hits give low values 0.979 | locus YHR129C, strain ARP1, hits give low values 1.01 | locus YHR142W, strain chs7, hits give low values 1.01 | locus YHR200W, strain rpn10, hits give low values 1.01 | locus YIL066C, strain RNR3, hits give low values 1 | locus YIL073C, strain SPO22, hits give low values 0.927 | locus YIL125W, strain kgd1, hits give low values 0.998 | locus YIR030C, strain dcg1, hits give low values 0.999 | locus YJL092W, strain hpr5, hits give low values 0.993 | locus YJL095W, strain BCK1 (second series), hits give low values 0.998 | locus YJL095W, strain BCK1, hits give low values 1.03 and 1.01 | locus YJL115W, strain asf1, hits give low values 0.974 | locus YJL129C, strain trk1, hits give low values 0.993 | locus YJL134W, strain LCB3, hits give low values 0.998 | locus YJL154C, strain vps35, hits give low values 0.99 | locus YJL164C, strain tpk1, hits give low values 1 | locus YJL166W, strain qcr8, hits give low values 1.01 | locus YJL168C, strain set2, hits give low values 0.998 | locus YJL187C, strain SWE1 (second series), hits give low values 0.995 | locus YJL187C, strain SWE1, hits give low values 1.01 | locus YJR043C, strain POL32, hits give low values 1.04 | locus YJR066W, strain TOR1, hits give low values 0.986 | locus YKL009W, strain mrt4, hits give low values 1 | locus YKL068W, hits give low values 0.982 | locus YKL085W, strain MDH1 (second series), hits give low values 0.997 | locus YKL085W, strain MDH1, hits give low values 0.997 | locus YKL160W, strain elf1, hits give low values 1.01 | locus YKL190W, strain CNB1, hits give low values 0.992 | locus YKR001C, strain vps1, hits give low values 1.03 | locus YKR026C, strain gcn3, hits give low values 0.999 | locus YKR091W, strain srl3, hits give low values 0.999 | locus YLL001W, strain dnm1, hits give low values 0.995 | locus YLL026W, hits give low values 0.993 | locus YLL041C, strain sdh2, hits give low values 0.978 | locus YLR027C, strain aat2, hits give low values 0.986 | locus YLR039C, strain RIC1, hits give low values 0.99 | locus YLR058C, strain SHM2, hits give low values 1.02 | locus YLR102C, strain apc9, hits give low values 0.993 | locus YLR113W, strain HOG1, hits give low values 0.992 | locus YLR221C, strain rsa3, hits give low values 1 | locus YLR258W, strain gsy2, hits give low values 0.991 | locus YLR262C, strain YPT6 (second series), hits give low values 1 | locus YLR262C, strain YPT6, hits give low values 0.969 | locus YLR268W, strain sec22, hits give low values 1.04 | locus YLR320W, strain mms22, hits give low values 1.02 | locus YLR330W, strain CHS5, hits give low values 1 | locus YLR342W, strain FKS1 (second series), hits give low values 1.06 | locus YLR342W, strain FKS1, hits give low values 1 | locus YLR357W, strain rsc2, hits give low values 1.02 | locus YLR370C, strain arc18, hits give low values 1.01 | locus YLR371W, strain rom2, hits give low values 0.98 | locus YLR384C, strain iki3, hits give low values 1 | locus YLR418C, strain cdc73, hits give low values 1.05 | locus YML016C, strain PPZ1, hits give low values 0.999 | locus YML032C, strain rad52, hits give low values 1.01 | locus YML120C, strain ndi1, hits give low values 1.01 | locus YML124C, strain tub3, hits give low values 0.992 | locus YMR058W, strain fet3, hits give low values 1 | locus YMR078C, strain ctf18, hits give low values 0.998 | locus YMR125W, strain sto1, hits give low values 0.998 | locus YMR129W, hits give low values 0.996 | locus YMR205C, strain PFK2, hits give low values 1.02 | locus YMR223W, strain ubp8, hits give low values 1.01 | locus YMR231W, strain pep5, hits give low values 0.996 | locus YMR307W, strain GAS1, hits give low values 1.18 | locus YNL067W, strain RPL9B, hits give low values 0.984 | locus YNL071W, strain lat1, hits give low values 0.981 | locus YNL153C, strain GIM3, hits give low values 0.991 | locus YNL183C, strain NPR1, hits give low values 0.988 | locus YNL209W, strain ssb2, hits give low values 0.999 | locus YNL233W, strain BNI4, hits give low values 1.03 | locus YNL248C, strain rpa49, hits give low values 0.991 | locus YNL250W, strain rad50, hits give low values 0.962 | locus YNL271C, strain bni1, hits give low values 0.99 | locus YNL298W, strain CLA4, hits give low values 1 | locus YNL307C, strain MCK1, hits give low values 0.993 | locus YNL322C, strain KRE1 (second series), hits give low values 1 | locus YNL322C, strain KRE1, hits give low values 0.999 | locus YNR049C, strain mso1, hits give low values 1 | locus YNR052C, strain pop2, hits give low values 0.991 | locus YOL012C, strain htz1 1.59 | locus YOL147C, strain pex11, hits give low values 0.992 | locus YOR001W, strain rrp6, hits give low values 0.99 | locus YOR061W, strain CKA2, hits give low values 1 | locus YOR069W, strain VPS5, hits give low values 0.996 | locus YOR070C, strain gyp1, hits give low values 0.99 | locus YOR080W, strain dia2, hits give low values 1 | locus YOR083W, strain WHI5, hits give low values 1.01 | locus YOR106W, strain vam3, hits give low values 1.02 | locus YOR136W, strain idh2, hits give low values 1 | locus YOR144C, strain elg1, hits give low values 0.999 | locus YOR184W, strain ser1, hits give low values 1.07 | locus YOR231W, strain MKK1, hits give low values 1.03 | locus YOR265W, strain rbl2, hits give low values 0.993 | locus YOR270C, strain vph1, hits give low values 1 | locus YOR290C, strain snf2, hits give low values 0.998 | locus YOR316C, strain cot1, hits give low values 0.982 | locus YPL051W, strain arl3, hits give low values 1.01 | locus YPL078C, strain atp4, hits give low values 1.01 | locus YPL106C, strain sse1, hits give low values 0.992 | locus YPL240C, strain hsp82, hits give low values 0.976 | locus YPL241C, strain CIN2, hits give low values 0.991 | locus YPL256C, strain CLN2, hits give low values 1.03 | locus YPR119W, strain clb2, hits give low values 0.988 | locus YPR141C, strain kar3, hits give low values 0.974 | locus YPR163C, strain tif3, hits give low values 0.974 | locus YPR167C, strain met16, hits give low values 1.01 | strain wtn01, hits give low values 1.03
